# Results as given in article PMC8384837, “Expanding the binding specificity for RNA recognition by a PUF domain”.
# What was measured:
# Test in all cases: yeast three-hybrid, YBZ-1, SC-Leu-His + 0.5 mM 3-AT, 4 days
# Conditions in all cases: tags: N-Gal4 AD-HA kept; label: inside an RPR1-promoter hybrid RNA with tandem MS2 sites; ssRNA
# PUM1 PUF domain R5-DHS = PUM1 PUF domain R5-DHS (Homo sapiens, UniProt Q14671 828-1176, C1007D;R1008H;Q1011S)
# In short: (§1)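 A centromeric plasmid in strain YBZ-1 co-expressed Pumilio-1 PUF domain libraries, randomized at the three base-contacting residues of each repeat, with matching RNA elements; the strain carries a LexA–MS2 coat fusion and a HIS3 reporter. After four days on SC-Leu (input) or SC-Leu-His + 0.5 mM 3-AT (selection), the repeat regions were PCR-amplified and Illumina-sequenced. The interaction score is the log change in variant frequency from input to selection, using log2 and a pseudocount of 1 where absent.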
# PUM1 PUF domain R5-GWL = PUM1 PUF domain R5-GWL (Homo sapiens, UniProt Q14671 828-1176, C1007G;R1008W;Q1011L)
# In short: as §1
# PUM1 PUF domain R5-FQR = PUM1 PUF domain R5-FQR (Homo sapiens, UniProt Q14671 828-1176, C1007F;R1008Q;Q1011R)
# In short: as §1
# PUM1 PUF domain R8-TFN = PUM1 PUF domain R8-TFN (Homo sapiens, UniProt Q14671 828-1176, N1122T;Y1123F;Q1126N)
# In short: as §1
# PUM1 PUF domain R8-QWG = PUM1 PUF domain R8-QWG (Homo sapiens, UniProt Q14671 828-1176, N1122Q;Y1123W;Q1126G)
# In short: as §1
# PUM1 PUF domain R5-KHA = PUM1 PUF domain R5-KHA (Homo sapiens, UniProt Q14671 828-1176, C1007K;R1008H;Q1011A)
# In short: as §1
# PUM1 PUF domain R4-DWL = PUM1 PUF domain R4-DWL (Homo sapiens, UniProt Q14671 828-1176, N971D;H972W;Q975L)
# In short: as §1
# PUM1 PUF domain R5-DME = PUM1 PUF domain R5-DME (Homo sapiens, UniProt Q14671 828-1176, C1007D;R1008M;Q1011E)
# In short: as §1
# PUM1 PUF domain R7-LFR = PUM1 PUF domain R7-LFR (Homo sapiens, UniProt Q14671 828-1176, S1079L;N1080F;E1083R)
# In short: as §1
# Sequence of PUM1 PUF domain R5-GWL (Q14671 828-1176 C1007G/R1008W/Q1011L): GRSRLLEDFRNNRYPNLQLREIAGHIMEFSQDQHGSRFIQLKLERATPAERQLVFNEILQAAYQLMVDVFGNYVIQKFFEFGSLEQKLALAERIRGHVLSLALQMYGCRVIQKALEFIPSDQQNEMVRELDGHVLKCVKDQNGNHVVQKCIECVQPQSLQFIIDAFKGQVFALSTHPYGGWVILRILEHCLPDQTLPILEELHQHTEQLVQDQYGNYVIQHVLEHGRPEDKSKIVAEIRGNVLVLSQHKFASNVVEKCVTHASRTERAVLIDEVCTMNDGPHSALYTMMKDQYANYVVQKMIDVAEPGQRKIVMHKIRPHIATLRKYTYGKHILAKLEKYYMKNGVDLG
sequence,measurement,setting,value
GGCUAGAACUAGUGGAUCCCCCGGCGCCCGGCGGCUCGAGCCCGGGUAAGUGUUAAUAGUCUGCAUGCCGCCGGGCGCCAUGCCUGCAGGUCGACUCUAGAAAACAUG,binding signal,PUM1 PUF domain R5-DHS,4.63 log2 enrichment (interaction score)
same,binding signal,PUM1 PUF domain R5-GWL,3.36 log2 enrichment (interaction score)
same,binding signal,PUM1 PUF domain R5-FQR,3.58 log2 enrichment (interaction score)
GGCUAGAACUAGUGGAUCCCCCGGCGCCCGGCGGCUCGAGCCCGGGUAAGCGUAAAUAGUCUGCAUGCCGCCGGGCGCCAUGCCUGCAGGUCGACUCUAGAAAACAUG,binding signal,PUM1 PUF domain R8-TFN,2.95 log2 enrichment (interaction score)
same,binding signal,PUM1 PUF domain R8-QWG,2.14 log2 enrichment (interaction score)
GGCUAGAACUAGUGGAUCCCCCGGCGCCCGGCGGCUCGAGCCCGGGUAAGUGUCAAUAGUCUGCAUGCCGCCGGGCGCCAUGCCUGCAGGUCGACUCUAGAAAACAUG,binding signal,PUM1 PUF domain R5-FQR,2.5 log2 enrichment (interaction score)
same,binding signal,PUM1 PUF domain R5-KHA,6.11 log2 enrichment (interaction score)
GGCUAGAACUAGUGGAUCCCCCGGCGCCCGGCGGCUCGAGCCCGGGUAAGUGUAUAUAGUCUGCAUGCCGCCGGGCGCCAUGCCUGCAGGUCGACUCUAGAAAACAUG,binding signal,PUM1 PUF domain R4-DWL,5.76 log2 enrichment (interaction score)
GGCUAGAACUAGUGGAUCCCCCGGCGCCCGGCGGCUCGAGCCCGGGUAAGUGUGAAUAGUCUGCAUGCCGCCGGGCGCCAUGCCUGCAGGUCGACUCUAGAAAACAUG,binding signal,PUM1 PUF domain R5-DME,2.8 log2 enrichment (interaction score)
same,binding signal,PUM1 PUF domain R5-GWL,3.27 log2 enrichment (interaction score)
GGCUAGAACUAGUGGAUCCCCCGGCGCCCGGCGGCUCGAGCCCGGGUAAGUCUAAAUAGUCUGCAUGCCGCCGGGCGCCAUGCCUGCAGGUCGACUCUAGAAAACAUG,binding signal,PUM1 PUF domain R7-LFR,4.97 log2 enrichment (interaction score)
